54 compounds from ChEMBL document CHEMBL4513216, “Probing the Open Global Health Chemical Diversity Library for Multistage-Active Starting Points for Next-Generation Antimalarials” (ACS Infect Dis, 2020) can be followed below.

The structures appear in SMILES notation. In all, about 69,000 compounds went through this assay and about 8,600 (12%) showed an effect of 50% or more. Only a selection was taken, and strong results are over-represented in it overall.

This test relates to Plasmodium berghei. Put plainly: Screen against P. berghei liver stage (PbLuc), transformed with Luciferase, at 10uM. The test is classed as functional, HepG2. The following applies: tested at 10 uM.
For `Cc1cc(NC(=O)NCC(c2ccccc2)N2CCOCC2)n(C)n1` (centres undefined), the INHIBITION is -2.53%.
The result for `Cn1cc(C2CC(=O)NC23CCN(C(=O)c2cccnc2)CC3)cn1` (centres undefined) reads 33.4%.
Under `CCCN1CCN(C(=O)CCn2cccc2)CC1` stands 16.8%; under `CN(C)C(=O)CN1CCOCC2(CCN(CC3CCOCC3)CC2)C1`, 34.9%; under `O=C(O)c1cc2c(nc1-c1cncnc1)CCN(C1CCOC1)CC2` (centres undefined), 37.8%.
As for `COC(=O)[C@H](C)NC(=O)CSCc1nc2sc(C(C)C)cc2c(=O)[nH]1`, the INHIBITION turned out to be 28.7%.
Take `COCC(=O)N1CCC2(CC1)CN(c1ccsc1)C(=O)CO2`: the INHIBITION worked out at 64.9%.
In the case of `O=C(c1ccccn1)N1CCc2c(nc(N3CCCC3)[nH]c2=O)C1`, the INHIBITION came to 50%.
For the compound `CCCNC(=O)Nc1ccc2c(c1)N(S(=O)(=O)CC)CC2`, the INHIBITION is on record as 36.3%.
The result for `O=C(N[C@@H]1CN(Cc2ccc(F)cc2)C[C@H]1O)c1cscn1` reads 10%; that for `CN(C)CC1(O)CCCN(C(=O)CCc2nc3cccnc3n2C)C1` (centres undefined), 8.64%; that for `CCS(=O)(=O)N1CCC(NC(=O)c2cc(C)ccc2O)CC1`, 8.665%.
As to `Cc1nc(CN2CCC3(CCN(Cc4cnn(C)c4)CC3)C2=O)cs1`, the INHIBITION is on record as -22.1%.
The result for `CC1(NC(=O)Cc2csc(-c3ccccc3Cl)n2)CCS(=O)(=O)C1` (centres undefined) reads 34.6%.
Under `COCC(C)(O)CNC(=O)c1cc(-c2cc(OC)ccc2OC)nn1C` (centres undefined) stands -43.5%; under `CCC(C)Oc1ccc(CNCCNC(C)=O)cc1OC` (centres undefined), 40.7%; under `COC(=O)c1cccc(CNC(=O)CC(F)(F)F)c1`, 51.4%.
On to `NC(=O)c1ccnc(N2CCN(Cc3ccc(F)cc3Cl)CC2)c1`, for which the INHIBITION came out at 83.2%.
For the compound `Cc1cccc(C(=O)N2CCC[C@]3(C[C@@H](OCC4CC4)CO3)C2)n1`, the INHIBITION is listed as 52%.
In the case of `CC1(C(=O)NCc2cc(F)cc(F)c2)CCOCC1`, the INHIBITION came out at 37.5%.
With `CC(=O)N1N=C(c2ccccc2)OC1C(=O)NCCOc1ccccc1` (centres undefined), the INHIBITION is given as -12.2%.
Under `Cc1noc(C)c1-c1cncc(C2CCCN2Cc2ncc[nH]2)n1` (centres undefined) stands 47.2%.
With `Cc1nn(C)c(C)c1C(C)NCc1ccc(OC(C)C)cc1` (centres undefined), the INHIBITION is recorded as -37.7%.
On to `CC1CCN(C(=O)c2ccn(COc3ccccc3)n2)CC1`, for which the INHIBITION was determined as -15.5%.
As to `Cc1nc(S(=O)(=O)N2CCCCc3ccccc32)cn1C`, the INHIBITION came to -49.3%.
Take `O=C(c1ccc[nH]1)N1CCC2(CCCN2Cc2cccnc2)CC1`: the INHIBITION is recorded as 4.02%.
As for `COCCN1C(=O)CC(c2cccnc2)C12CCN(C)CC2` (centres undefined), the INHIBITION was 27.6%.
Turning to `CCC(C)N1CCc2nc(N3CCCC3)nc(NC(C)C)c2C1` (centres undefined), the INHIBITION turned out to be 2.59%.
For the compound `Cc1ccc(CN2CCN(C(=O)CCc3nc(Cl)n[nH]3)CC2=O)cc1`, the INHIBITION is 29.4%.
With `CN(Cc1cccnc1)Cc1cncc2c1CCN(Cc1ccoc1)C2`, the INHIBITION is 28.5%.
For `CCN(CC)C(=O)c1nc2c(s1)CCN(C(=O)CCC(=O)OC)CC2`, the INHIBITION was found to be 12.7%.
For `CC(=O)Nc1ccc(CNC(=O)CNCc2sc(C)nc2C)cc1`, the INHIBITION turned out to be 55.5%.
The result for `Cc1cccc(Cn2cc(C)c(N)n2)c1` reads 2.6%; that for `CC(C)c1nnc(N2C[C@H]3CC[C@@H](C2)N(Cc2ccccc2)C3)s1`, 87.2%.
As to `CCOc1ccnc(N2CCN(C(=O)c3cnc[nH]3)CC2)n1`, the INHIBITION stood at 31.8%.
Take `CC(C)N(C(=O)N1CCn2cncc2C1)C(C)C`: the INHIBITION turned out to be 52.2%.
The result for `CCOc1ccc(C(=O)Nc2c(C)nc3ccccn3c2=O)cc1` reads 56.5%.
As for `CS(=O)(=O)NCCNC(=O)Cc1ccc(Br)s1`, the INHIBITION amounted to -62.1%.
With `CN(C)C(=O)CC1CC2(CCN(CC3CC3)CC2)Oc2ccccc21` (centres undefined), the INHIBITION was -51.6%.
Turning to `Cn1cc2c(n1)C(CNC1CCOCC1)OCC2` (centres undefined), the INHIBITION is 4.02%.
Regarding `Cc1nc(NC(=O)N[C@H](CO)c2ccccc2)sc1C`, the INHIBITION turned out to be 7.3%.
`CC(O)(CN1CCN(CCO)CC1)c1cccc(C(F)(F)F)c1` (centres undefined): the INHIBITION is given as -14%.
Regarding `Cn1c2c(c(=O)c3ccccc31)CCC(C)(C)O2`, the INHIBITION is on record as -27.3%.
In the case of `CCNc1ncc(C(=O)NCCc2csc(CSC)n2)cn1`, the INHIBITION was found to be 51.8%.
Regarding `Cc1cccc(CN2CCOCC3(CCN(C4CCOCC4)C3)C2)c1` (centres undefined), the INHIBITION was determined as -35.9%.
On to `CCc1nc(Cn2c(=O)c3c(C(F)(F)F)cc(C)nc3n2C)no1`, for which the INHIBITION turned out to be 10.5%.
For `Cc1ncsc1CN1C[C@@H]2CC[C@H]1CN(Cc1ccccc1)C2`, the INHIBITION turned out to be 15.5%.
`COc1ccc2c(OCC(=O)NCC(F)(F)F)ccnc2c1`: the INHIBITION came to -121%.
`CN(CC(=O)N1CCN(c2ccccn2)CC1)c1ccc(Cl)cn1`: the INHIBITION was found to be -36.6%.
`COc1ccccc1OCCCN(C)c1cc(C)nc(N)n1`: the INHIBITION amounted to 61.2%.
Under `c1cnc(-c2noc(C3CN(Cc4ccc5c(c4)CCO5)C3)n2)nc1` stands 27.5%.
For the compound `Cc1[nH]c2ccc(CNc3cc(C(N)=O)ccn3)cc2c1C`, the INHIBITION worked out at 16.9%.
With `c1ccc(-c2nc(CCNCc3cccnc3)co2)cc1`, the INHIBITION was found to be 45.3%.
In the case of `CCc1ncnc2c1CCN(C(=O)c1cccn1C)CC2`, the INHIBITION was 64.9%.
